# Source: PubChem BioAssay (NCI)
# Values joined by “and” are separate entries in the source; they are usually repeats but may differ in a detail not shown here. Identical values can stand only once. The panel holds about 83,000 compounds, 20% with a hit somewhere; the sample as a whole holds those more often.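 48-hour exposure, single concentration, 96-well plates; percent growth endpoint where 0 means no net growth. Active: below 10.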 A number with no mark means an inactive call. Active and inactive are the calls of the source.
# Legend:
# Experiment in all cases: NCI-60 one-dose screen, 48 h (100 = growth as untreated, 0 = no growth, -100 = all killed)
# Conditions in all cases: 10 µM unless noted
# [1] = test system: HCT-15 colon
# [2] = test system: HT29 colon
# [3] = test system: SNB-75 CNS
# [4] = test system: SNB-19 CNS
# [5] = test system: U251 CNS
# [6] = test system: PC-3 prostate
# [7] = test system: LOX IMVI melanoma
# [8] = test system: SK-MEL-28 melanoma
# [9] = test system: SK-MEL-2 melanoma
# [10] = test system: EKVX NSCLC
# [11] = test system: SN12C renal
# [12] = test system: UO-31 renal
# [13] = test system: TK-10 renal
# [14] = test system: ACHN renal
# [15] = test system: CAKI-1 renal
# [16] = test system: A498 renal
# [17] = test system: CCRF-CEM leukemia
# [18] = test system: MOLT-4 leukemia
# [19] = test system: SK-MEL-5 melanoma
# [20] = test system: UACC-62 melanoma
SMILES,growth [1] [%],growth [2],growth [3],growth [4],growth [5],growth [6],growth [7],growth [8],growth [9],growth [10],growth [11],growth [12],growth [13],growth [14],growth [15],growth [16],growth [17],growth [18],growth [19],growth [20]
Nc1ccc(SSc2ccc(N)cc2)cc1,88.6,112%,102%,109%,76%,84.8%,79.6%,114%,91.6%,106%,101%,73.6%,111%,93.5%,98.5%,103%,106%,96.1%,–,–
Cc1ccnc(NC(c2ccccc2)c2ccc3cccnc3c2O)c1 (stereo unspecified),–,43.1%,52.2%,40.3%,20.4%,35.3%,28.1%,47%,50.4%,33.5%,38.8%,14.8%,58.3%,28.5%,–,77.3%,16.4%,18%,39.4%,–
N#CSCc1c(Cl)cccc1Cl,–,12%,96.4%,90.2%,91.8%,76.2%,49.9%,56.2%,102%,103%,93.3%,40.2%,101%,49.9%,–,85.1%,44.1%,90.9%,–,–
NC(N)=N/N=C/c1ccc([N+](=O)[O-])o1,–,33.2%,106%,99.9%,80.8%,90%,82.1%,114%,83.4%,122%,86.6%,88.8%,115%,92.8%,106%,105%,87.9%,103%,–,92.9%
C=C(Cl)C(=NC(C)(C)C)Nc1ccccc1C,–,37.6%,85.7%,95.3%,83.9%,77.3%,81.1%,98.4%,139%,90.4%,83.5%,80.7%,106%,–,104%,105%,98.1%,72.2%,95.4%,59.7%
NC(=S)N/N=C\c1nccc2c(C(F)(F)C(F)(F)C(F)(F)F)cccc12,–,8.84% (active),20.2%,21.8%,-9.91% (active),9.51% (active),4.13% (active),25.2%,7.18% (active),11.8%,15.6%,-31.9% (active),11.9%,-0.888% (active),-5.07% (active),–,-8.14% (active),-30.9% (active),-54.7% (active),-39.8% (active)
COC(=O)[C@@]12OC[C@]34[C@H]([C@@H](O)[C@@H]1O)[C@@]1(C)[C@H](O)C(=O)C=C(C)[C@@H]1C[C@H]3OC(=O)C(OC(C)=O)[C@@H]24 (stereo partly specified),–,6.8% (active),-80.1% (active),-18.8% (active),-31.4% (active),-51% (active),-84.1% (active),-51.5% (active),-49.5% (active),-43.6% (active),-17.5% (active),–,-32.7% (active),-39.2% (active),–,-49.4% (active),–,-41.6% (active),-76.9% (active),-88.8% (active)
CN(C)c1ccc(N=Nc2cccc3ccccc23)cc1,–,93.5%,76.4%,100%,88.6%,75.9%,96.3%,103%,100%,71.7%,92.9%,57.5%,80.9%,91.3%,–,85.3%,81.6%,84.3%,–,84.2%
C/C=C1\SC(=S)NC1=O,–,108%,88.5%,102%,96.2%,95.1%,101%,107%,111%,95.1%,101%,–,98.4%,106%,–,108%,–,–,99.8%,97.8%
Cc1ccc2nc(C[n+]3ccc4ccccc4c3)ccc2c1,–,37.3%,58.9%,46.5%,42.1%,38.5%,68.4%,63.5%,78.8%,72.2%,39.3%,85.7%,95%,–,98.3%,81%,52.6%,71.9%,-31.1% (active),69.8%
CC1SC(=S)N(c2ccc(Cl)cc2)C1=O (stereo unspecified),–,105% and 98.8%,88.8% and 83%,99.9% and 104%,95.4% and 93.6%,97.7% and 74.3%,85.9% and 90.2%,210% and 104%,98.2%,87.8% and 89.7%,93% and 85.6%,–,103% and 114%,86.8% and 73.4%,109% and 82.2%,143% and 122%,113% and 94.8%,83.6% and 86.9%,94.6% and 93.6%,82.5% and 70.1%
O=[N+]([O-])c1ccc(N=Nc2ccc(O)cc2O)cc1,–,75.7%,70.3%,53.7%,38.4%,32.1%,51.8%,44.2%,43.1%,58.8%,67.2%,–,77.9%,55.5%,–,13.8%,33.2%,–,43.3%,–
Cc1c2ccccc2c(C)c2c1ccc1ccccc12,–,92.9%,88.1%,103%,94.5%,83%,64.3%,92.8%,98.6%,88.7%,94.3%,–,111%,97.2%,89%,81.1%,88.9%,–,93.1%,80.5%
